Assay outcomes: PubChem BioAssay, National Center for Advancing Translational Sciences (NCATS)
IL1B secr inh: blocks inflammasome-driven IL-1 beta release. AID 743279. hit rate 4.7% among 360,000. activity change, % at 57.5 µM. THP-1 LPS/ATP IL-1B secretion, AlphaLISA, 16 h; hits give low values; in the data active means activity change below about -50%; inconclusive means mostly about -30% to -49%
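THP-1 cells pretreated 1 hr with compounds (up to 57.5 uM final), then stimulated with LPS (250 ng/mL final) plus ATP (1.25 mM final); secreted IL-1B measured by AlphaLISA after 16 hr, decreased signal indicating inhibition.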
MCF10A rereplic: DNA re-replication induction in MCF 10a cells | AID 624296 | hit rate 2.9% among 350,000 | Potency, µM (series often up to 46.1 µM), usual class: activators | MCF 10A DNA re-replication, Hoechst nuclear intensity, 48 h; further: nearly all actives have a fitted effect of over 50% in size
SW480 rereplic: inducers of DNA re-replication in SW480 colon cancer cells | SW480 DNA re-replication, Hoechst DNA content imaging, 48 h | Potency, µM (top dose mostly 46.1 µM), actives largely listed as activators | hit rate 1.8% among 340,000 | AID 624297; further: nearly all actives have a fitted effect of over 55% in size
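Compounds, transferred as 23 nL by pin tool, were incubated with cells for 48 hr; DNA content per nucleus was then quantified by Hoechst staining and fluorescence plate imaging.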
VP16 counter: inhibits Gal4-VP16 luciferase reporter, ROR gamma counter-screen. Drosophila S2 Gal4-VP16 UAS-luciferase, luminescence, 20 h. Potency, µM (top dose mostly 53.6 µM), usual class: inhibitors. hit rate 3.5% among 310,000. AID 2546;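 further: Gal4-VP16 expression switched on by copper sulfate through the metallothionein promoter; nearly all actives have a fitted effect of over 50% in size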
RORgamma inh: inhibitors of mouse ROR gamma transcriptional activity; P51450; Drosophila S2 Gal4-RORgamma UAS-luciferase reporter, 20 h; Potency, µM (doses to about 53.6 µM), actives largely listed as inhibitors; hit rate 5.4% among 310,000; further: nearly all actives have a fitted effect of over 60% in size
Target sequence (P51450 whole entry, looked up, the tested form may be a part): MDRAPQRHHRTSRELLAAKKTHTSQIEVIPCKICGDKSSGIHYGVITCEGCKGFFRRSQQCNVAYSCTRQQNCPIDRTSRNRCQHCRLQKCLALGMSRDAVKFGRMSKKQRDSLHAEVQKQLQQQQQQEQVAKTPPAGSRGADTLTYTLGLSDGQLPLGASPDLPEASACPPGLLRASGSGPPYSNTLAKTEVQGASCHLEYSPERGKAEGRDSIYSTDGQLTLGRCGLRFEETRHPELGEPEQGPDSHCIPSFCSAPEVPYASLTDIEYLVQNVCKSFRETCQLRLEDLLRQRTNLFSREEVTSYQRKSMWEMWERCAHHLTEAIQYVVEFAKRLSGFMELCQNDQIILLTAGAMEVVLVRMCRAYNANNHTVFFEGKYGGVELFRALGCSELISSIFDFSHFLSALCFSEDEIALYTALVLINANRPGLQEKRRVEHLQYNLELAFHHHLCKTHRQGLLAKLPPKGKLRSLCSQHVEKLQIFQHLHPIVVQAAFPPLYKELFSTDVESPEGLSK
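Using a luciferase readout, inhibitors were identified by reduced reporter activity in Drosophila cells coexpressing a copper-inducible Gal4–ROR gamma fusion and UAS-driven Photinus luciferase, incubated 20 hr after 700 uM copper sulfate.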
Of the large screens only hits and unclear results are named; the others gave an inactive call. Sampled rows, rich in hits. Any-hit rate of the full collection: about 11%. Unless noted, the call rests on the fitted dose curve; in most records, active means well fitted curve in the direction sought with a large enough effect; inconclusive means small, poorly fitted or top-dose-only effect, or another doubt; inactive means no such curve, though single readings can be large; an effect the other way counts as inactive or inconclusive.

CCCCCCOC(=O)c1ccc(N)cc1	MCF10A rereplic 23µM
COc1cc(/C=N\NC(=O)c2ccc(-c3ccccc3)cc2)cc(Br)c1O	MCF10A rereplic inconclusive, SW480 rereplic inconclusive, VP16 counter inconclusive, RORgamma inh inconclusive
CN1OC[C@@H]2CN(C(=O)Nc3ccccc3)[C@H](c3ccc(N4CCCCC4)cc3)C[C@@H]21	none (no result: MCF10A rereplic, SW480 rereplic, VP16 counter, RORgamma inh)
CC1(C)CC2CC(C)(CN2C(=O)COC(=O)c2ccc(NC(=O)CC#N)cc2)C1 (centres undefined)	none (no result: VP16 counter, RORgamma inh)
NC(=O)C1CCN(c2nc(-c3ccccc3)nc3ccccc23)CC1	IL1B secr inh -54
Cc1ccc(C)c(NC(=O)CSc2nc(N)c(NC(=O)c3cccs3)c(=O)[nH]2)c1	none
O=C(Nc1cccc(Cl)c1Cl)c1ccncc1	IL1B secr inh -51
Cc1cc(C)nc(Sc2ccc([N+](=O)[O-])cc2[N+](=O)[O-])n1	IL1B secr inh -59.8, MCF10A rereplic inconclusive, VP16 counter inconclusive, RORgamma inh 8.91µM (no result: SW480 rereplic)
COc1cc(/C=N/NC(=O)C23CC4CC(CC(C4)C2)C3)cc(Br)c1O	SW480 rereplic inconclusive
CCOc1ccc(OCCC(=O)N2CCN(S(=O)(=O)c3cccc(F)c3)CC2)cc1	none (no result: VP16 counter, RORgamma inh)
Cc1ccc(NC(=O)CN(C)C(=O)c2cc3c(s2)CCCCC3)cc1	none (no result: VP16 counter, RORgamma inh)
COc1cc(C(=O)C(=O)N2CCN(c3ccccc3)CC2)cc2ccccc12	none (no result: MCF10A rereplic, SW480 rereplic, VP16 counter, RORgamma inh)
O=C(NNC(=O)c1ccccc1O)c1ccc(Cl)c(S(=O)(=O)N2CCc3ccccc32)c1	MCF10A rereplic inconclusive, SW480 rereplic inconclusive (no result: VP16 counter, RORgamma inh)
O=C1/C(=C\c2ccccn2)SC(=S)N1Nc1ncc(C(F)(F)F)cc1Cl	VP16 counter inconclusive, RORgamma inh 11.2µM
Fc1cccc(COc2ccccc2C(=S)N2CCCC2)c1	RORgamma inh 11.2µM
COc1cc(C#Cc2c(C=O)n(C)c3ccccc23)cc(OC)c1	MCF10A rereplic 5.8µM, SW480 rereplic 8.2µM (no result: VP16 counter, RORgamma inh)
CCCCCCCCCCn1c2c(c(=N)c3c1CCC3)CCC2	IL1B secr inh -95.5, MCF10A rereplic inconclusive, SW480 rereplic inconclusive, VP16 counter 3.16µM, RORgamma inh 8.91µM
c1nc2n(n1)C1=C(CCCC1)C1(CCCCC1)N2	VP16 counter inconclusive, RORgamma inh 2.51µM
CCCn1c(N)c(N(CCOC)C(=O)c2c(CC)noc2C)c(=O)[nH]c1=O	none (no result: VP16 counter, RORgamma inh)
CC(C)(C)OC(=O)N1CCC2(CC1)Oc1ccc(F)cc1C(=O)C21CC(c2ccccc2)=NO1 (centres undefined)	IL1B secr inh inconclusive (no result: VP16 counter, RORgamma inh)
CC1CC(=O)C2=C(C1)Nc1ccccc1N=C2 (centres undefined)	none
CCCc1nc2c3ccccc3ccn2c1CC(C)(C)C	none (no result: MCF10A rereplic, SW480 rereplic, VP16 counter, RORgamma inh)
Cc1ccc(Cn2cccc2/C=C2/C(=N)N3C=CSC3=NC2=O)cc1	VP16 counter inconclusive, RORgamma inh 12.6µM
O=C(N/N=C/c1ccc(O)c(Br)c1)c1cc2c(ccc3ccccc32)o1	IL1B secr inh inconclusive, MCF10A rereplic inconclusive, SW480 rereplic inconclusive
CC(CCc1ccc(O)cc1)NCCC(c1ccccc1)c1ccccc1 (centres undefined)	SW480 rereplic inconclusive, RORgamma inh inconclusive
O=C(C=CC(=O)OC1CCCCC1)OC1CCCCC1	IL1B secr inh -87.9, MCF10A rereplic inconclusive (no result: VP16 counter, RORgamma inh)
CC(=O)Nc1ccc(-c2ccnc3c2CC(C)(C(=O)Nc2ccc(F)c(Cl)c2)O3)cc1 (centres undefined)	IL1B secr inh -62 (no result: MCF10A rereplic, SW480 rereplic, VP16 counter, RORgamma inh)
CCCCNS(=O)(=O)c1cccc(NC(=O)[C@@H]2O[C@H](CO)[C@@H](O)[C@H]2O)c1	none (no result: MCF10A rereplic, SW480 rereplic, VP16 counter, RORgamma inh)
O=C1Cc2c([nH]c3ccc([N+](=O)[O-])cc23)-c2ccccc2N1	IL1B secr inh -99, MCF10A rereplic inconclusive, SW480 rereplic inconclusive (no result: VP16 counter, RORgamma inh)
CCOC1=C2CN(S(=O)(=O)c3ccccc3)[C@H](c3ccccc3)C[C@H]2n2c(=O)n(-c3ccccc3)c(=O)n2C1	none (no result: MCF10A rereplic, SW480 rereplic, VP16 counter, RORgamma inh)
Cc1cc(C)c(NC(=S)N(CCN2CCCCC2)Cc2ccco2)c(C)c1	RORgamma inh 10µM
O=S(=O)(c1ccc(Cl)cc1)c1nc(-c2ccccc2F)oc1NCCCN1CCOCC1	IL1B secr inh -73.9, MCF10A rereplic inconclusive, SW480 rereplic inconclusive
CCCNC(=O)C1(C)CCN(C(=O)c2cc(F)cc(F)c2)C1 (centres undefined)	none (no result: MCF10A rereplic, SW480 rereplic, VP16 counter, RORgamma inh)
Cc1cccc(C)c1NC(=S)NC1CCCCC1	VP16 counter 4.47µM, RORgamma inh 6.31µM
Cc1ccc(Sc2cc(C(=O)NCCCN(C)C)c3ccccc3n2)cc1	IL1B secr inh -69, MCF10A rereplic inconclusive, SW480 rereplic inconclusive
Cc1ccc(NC(=O)CN(C)C(=O)c2ccc3[nH]c4c(c3c2)CC(C)CC4)cc1 (centres undefined)	IL1B secr inh -51, MCF10A rereplic inconclusive, SW480 rereplic inconclusive (no result: VP16 counter, RORgamma inh)
CC(Sc1nc(N(C)C)nc(N2CCOCC2)n1)C(=O)Nc1ccccc1 (centres undefined)	none (no result: VP16 counter)
Cc1ccc(C)c(N2CCN(C(=O)CCn3c(=S)[nH]c4cc5c(cc4c3=O)OCO5)CC2)c1	RORgamma inh inconclusive
